Test systems include MOLT-4 leukemia; SR leukemia; RPMI-8226 leukemia; OVCAR-8 ovarian; OVCAR-5 ovarian; OVCAR-4 ovarian; SK-OV-3 ovarian; IGROV1 ovarian; OVCAR-3 ovarian; HS 578T breast; NCI/ADR-RES ovarian; T-47D breast; BT-549 breast; MDA-MB-435 melanoma; SW-620 colon; MCF7 breast; HCT-116 colon; HCC-2998 colon; KM12 colon.
What all share (assay): NCI-60 one-dose screen, 48 h (100 = growth as untreated, 0 = no growth, -100 = all killed)
Common to all, as to conditions: 10 µM unless noted

Molecules are shown by their SMILES. This is part of a sample that, as a whole, favours compounds with a hit. Of some 83,000 tested, about 20% had one in any assay.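 Single-dose data. Exposure time 48 hours. Values below 10 considered active.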 Values without a mark were called inactive. The source made the active and inactive calls.

Growth data for seven compounds are collected here from PubChem BioAssay (NCI).

With `CCn1c2ccccc2c2cc(C(=O)c3ccc(C)c4ccccc34)ccc21`, the growth was 7.66% (active) with MOLT-4 leukemia; 2.83% (active) in the test with SR leukemia; 12.2% in the test on RPMI-8226 leukemia; 22.8% in the test on OVCAR-8 ovarian; 28.6% with OVCAR-5 ovarian; 48.5% in the test on OVCAR-4 ovarian. For the same compound, the growth is 25.4% in the test on SK-OV-3 ovarian; 21.4% in the test with IGROV1 ovarian; 7.68% (active) with OVCAR-3 ovarian; 30.1% in the test on HS 578T breast; 6.35% (active) in the test on NCI/ADR-RES ovarian; 53.6% with T-47D breast. For the same compound, the growth in the test on BT-549 breast is 21.9%; with MDA-MB-435 melanoma, -34.1% (active); with SW-620 colon, 11.8%; in the test with MCF7 breast, 14.4%; with HCT-116 colon it was 12.1%; with HCC-2998 colon, 29.6%. Also, the growth in the test on KM12 colon is 13.4%.

As to `COC(=O)[C@@H](C)C[C@H](Cc1ccc(F)cc1)NC(=O)c1csc([C@@H](C[C@H](C(C)C)N(C)C(=O)[C@@H](NC(=O)[C@H]2CCCCN2C)C(C)C)OC(C)=O)n1`, the growth with MOLT-4 leukemia was 18.3%; with SR leukemia it was 14.9%; with RPMI-8226 leukemia, 17.4%; with OVCAR-8 ovarian it was 30%; in the test on OVCAR-5 ovarian, 53.7%; in the test with OVCAR-4 ovarian, 49.2%. For the same compound, the growth is 21.4% in the test on SK-OV-3 ovarian; 25.3% in the test on IGROV1 ovarian; -27.4% (active) in the test on OVCAR-3 ovarian; 34% with HS 578T breast; 25.2% in the test on NCI/ADR-RES ovarian; 77.3% in the test with T-47D breast. The growth is -18.6% (active) with BT-549 breast; -28.8% (active) in the test with MDA-MB-435 melanoma; 26.9% in the test with SW-620 colon; 22.2% in the test with MCF7 breast; 4.23% (active) with HCT-116 colon; 21.8% in the test with HCC-2998 colon. Also, the growth in the test with KM12 colon is 12.4%.

For the compound `CC(=O)[O][Hg][c]1c(N)c(C)cc(C)c1F`, the growth was -11.2% (active) with MOLT-4 leukemia; -11.2% (active) in the test with SR leukemia; -12.3% (active) with RPMI-8226 leukemia; -29.5% (active) in the test on OVCAR-8 ovarian; 47.3% with OVCAR-5 ovarian; 42% in the test with OVCAR-4 ovarian. For the same compound, the growth was 69.8% with SK-OV-3 ovarian; -32.7% (active) in the test on IGROV1 ovarian; -45.8% (active) in the test on OVCAR-3 ovarian; 26.8% with HS 578T breast; 74.6% with NCI/ADR-RES ovarian; -20% (active) in the test on T-47D breast. For the same compound, the growth with BT-549 breast was -14% (active); with MDA-MB-435 melanoma it was -60.5% (active); with SW-620 colon, -19.5% (active); in the test with MCF7 breast, -5.09% (active); in the test with HCT-116 colon, 25.7%; with HCC-2998 colon, 93.7%. Besides, the growth in the test with KM12 colon is 81.4%.

For the compound `C1CCC2(CC1)OOCNCOO2`, the growth was 77.9% in the test on MOLT-4 leukemia; 62.8% in the test with SR leukemia; 102% in the test on RPMI-8226 leukemia; 101% with OVCAR-8 ovarian; 109% in the test on OVCAR-5 ovarian; 112% in the test with OVCAR-4 ovarian. The growth was 105% in the test with SK-OV-3 ovarian; 104% in the test with IGROV1 ovarian; 103% in the test on OVCAR-3 ovarian; 115% with HS 578T breast; 101% in the test on NCI/ADR-RES ovarian; 89.8% in the test with T-47D breast. Also, the growth with BT-549 breast is 106%; with MDA-MB-435 melanoma it was 101%; in the test with SW-620 colon, 103%; with MCF7 breast, 45.7%; in the test with HCT-116 colon it was 92.8%; in the test with HCC-2998 colon, 106%. The growth in the test with KM12 colon was 95.9%.

Turning to `CC[C@H](C)[C@@H]([C@@H](CC(=O)N1CCC[C@H]1[C@H](OC)[C@@H](C)C(=O)N[C@H](C)[C@@H](O)c1ccccc1)OC)N(C)C(=O)[C@@H](NC(=O)[C@@H](NC)C(C)C)C(C)C`, the growth was 18.3% in the test on MOLT-4 leukemia; 13.8% with SR leukemia; 26.5% with RPMI-8226 leukemia; 21% in the test on OVCAR-8 ovarian; 60.9% in the test on OVCAR-5 ovarian; 36.2% in the test with OVCAR-4 ovarian. For the same compound, the growth in the test on SK-OV-3 ovarian is 14.1%; in the test with IGROV1 ovarian it was 18.1%; in the test with OVCAR-3 ovarian, -13.9% (active); in the test with HS 578T breast, 28.9%; with NCI/ADR-RES ovarian, -2.45% (active); in the test with T-47D breast, 87.3%. Besides, the growth in the test with BT-549 breast is 6.48% (active); with MDA-MB-435 melanoma, 2.42% (active); with SW-620 colon it was 32.8%; in the test with MCF7 breast, 15.3%; with HCT-116 colon it was 7.3% (active); with HCC-2998 colon, 9.29% (active). In the test on KM12 colon, the growth was 15.3%.

On to `Cc1c(O)c(CN(CCCl)CCCl)cc(CN(CCCl)CCCl)c1O`, for which the growth is 75.2% with MOLT-4 leukemia; 4.03% (active) in the test with SR leukemia; 86.8% in the test with RPMI-8226 leukemia; 90.4% in the test with OVCAR-8 ovarian; 97.9% in the test with OVCAR-5 ovarian; 83.9% in the test with OVCAR-4 ovarian. The growth in the test on SK-OV-3 ovarian was 102%; with IGROV1 ovarian, 87.4%; in the test with OVCAR-3 ovarian, 101%; in the test on HS 578T breast, 86.3%; in the test with NCI/ADR-RES ovarian, 103%; in the test with T-47D breast, 79.3%. Besides, the growth is 99.1% with BT-549 breast; 96.8% in the test with MDA-MB-435 melanoma; 67.9% in the test with SW-620 colon; 67.5% with MCF7 breast; 84% in the test with HCT-116 colon; 90.6% in the test on HCC-2998 colon. In the test on KM12 colon, the growth was 103%.

On to `COC(=O)[C@@H](C)C[C@H](Cc1ccccc1)NC(=O)c1nc([C@@H](C[C@H](C(C)C)N(C)C(=O)[C@@H](NC(=O)[C@H]2CC(=O)CCN2C)C(C)C)OC(C)=O)sc1C(C)C`, for which the growth in the test on MOLT-4 leukemia was 15%; with SR leukemia, 10.9%; in the test on RPMI-8226 leukemia it was -3.35% (active); with OVCAR-8 ovarian, 8.46% (active); in the test with OVCAR-5 ovarian, 35.5%; in the test on OVCAR-4 ovarian, 45.8%. For the same compound, the growth is 29.1% in the test with SK-OV-3 ovarian; 14.4% with IGROV1 ovarian; -15.6% (active) in the test with OVCAR-3 ovarian; 9.66% (active) in the test with HS 578T breast; 54.3% in the test with NCI/ADR-RES ovarian; 82.9% in the test with T-47D breast. Further, the growth is -10.6% (active) in the test on BT-549 breast; -43.4% (active) in the test on MDA-MB-435 melanoma; 24.2% with SW-620 colon; 24.6% with MCF7 breast; 5.82% (active) in the test with HCT-116 colon; 24.6% in the test with HCC-2998 colon. Moreover, the growth in the test with KM12 colon was 6.01% (active).
